Test results published in PubChem BioAssay AID588719 (Southern Research Specialized Biocontainment Screening …, 2011).
The whole screen tested about 1,500 compounds, of which about 920 (61%) were called active. No rule for the calls is given here. So high a share suggests a set chosen from earlier hits. Some of the results follow. Measured potencies and affinities stand elsewhere.

Test: Vero 76 cell cytotoxicity, dose response, cytotoxicity control for VEEV inhibitor project (AID 588719)
Conditions: Vero 76 cells viability, cytotoxicity counter-screen; series mostly up to 25 µM

| SMILES | outcome |
| --- | --- |
| O=C(O)CCN1C(=O)/C(=C2\C(=O)N(Cc3ccc(F)cc3)c3ccccc32)SC1=S | inactive |
| O=C(CCN1C(=O)/C(=C/c2ccccc2F)SC1=S)NCCc1ccc(O)cc1 | inactive |
| COc1cc(NC(C)CCCN)c2nc(C)ccc2c1Oc1ccc(F)cc1 (configuration not stated) | inactive |
| O=c1c2ccccc2nc(-c2ccoc2)n1CCc1ccccc1 | inactive |
| CCc1[nH]nc(C(=O)NC2CCCc3c2cnn3-c2cc(C)cc(C)c2)c1C (configuration not stated) | inactive |
| COc1ccc(OCCn2c(C)nc3ccccc32)cc1 | inactive |
| CCCCCCCCCCOC(=O)Cn1c(COc2cccc(OC)c2)[n+](C)c2ccccc21 | inactive |
| O=C(CSC1=Nc2ccccc2C2CC=NN12)Nc1ccc2c(c1)OCO2 (configuration not stated) | inactive |
| NC(=O)c1ccc(NC(=O)COC(=O)C2COc3ccccc3O2)cc1 (configuration not stated) | inactive |
| NS(=O)(=O)c1cccc(NC(=O)CN2C(=O)C(=O)N(Cc3ccccc3)C2=O)c1 | inactive |
| C=CCn1c(SCC(=O)NNC(=O)Nc2cccc(Cl)c2)nnc1-c1ccccc1 | inactive |
| O=C(COC(=O)COc1ccccc1)Nc1ccc(Br)cc1F | inactive |
| CN(CCC#N)C(=O)COC(=O)c1ccc2[nH]c3c(c2c1)CCCC3 | inactive |
| Cc1ccc([C@H]2C[C@H](n3cc(-c4ccc(F)cc4)nn3)[C@@H](O)CN2CC2CCCCC2)cc1 | inactive |
| Cc1nc(-c2ccccc2)sc1C(=O)/C=C/c1ccccc1 | inactive |
| O=C(Nc1ncc(Cc2ccccc2Cl)s1)C1CCCO1 (configuration not stated) | inactive |
| O=C1Nc2cc3c(cc2C1=O)sc1ccccc13 | inactive |
| Cc1nc(S/C(C(=O)O)=C2/C(=O)Nc3ccccc32)n[nH]1 | inactive |
| O=C(C=Cc1cccs1)c1cccs1 | inactive |
| CN1C[C@H](CNC(=O)OCc2ccccc2)C[C@@H]2c3cccc4c3c(cn4C)C[C@H]21 | inactive |
| Cc1ccc2c(c1)cc(C(=O)NCc1ccccc1)n2C | inactive |
| CCn1c(O)c(/C=N/NC(=O)c2ccccc2)c(=O)[nH]c1=S | inactive |
| COc1ccc(/C=N/NC(=O)c2cccnc2)cc1COc1ccc(NC(C)=O)cc1 | inactive |
| O=[N+]([O-])c1cccc(-c2c[n+]3c(n2-c2ccccc2)SCC3)c1 | inactive |
| COc1cc(/C=C2/SC(=S)N(CCC(=O)N3CCN(C)CC3)C2=O)cc(OC)c1OC | inactive |
| COCCN(Cc1nc(-c2ccc(-c3ccccc3)cc2)oc1C)C(C)C | inactive |

| SMILES | outcome |
| --- | --- |
| COc1cccc(NC(=S)N(CCCN2CCCC2)Cc2cccn2Cc2ccc(Cl)cc2)c1 | inactive |
| O=C(Cc1c[nH]c2ccccc12)Nc1nnc(C2CC2)s1 | inactive |
| COc1ccc(NC(=O)[C@H](Cc2c[nH]c3ccccc23)NC(=O)[C@@H]2Cc3ccccc3CN2)cc1 | inactive |
| O=C1C2CCCN2C(c2ccccc2)N1c1ccc(Cl)cc1 (configuration not stated) | inactive |
| CC(=O)c1c(C)cc(C)c(CSc2nc(C)cc(=O)[nH]2)c1C | inactive |
| CCc1ccc([C@@H]2C[C@H]3[C@@H](CN2S(=O)(=O)c2ccc(C)cc2)C(=O)C[C@@H](c2ccc(Cl)cc2)N3S(=O)(=O)c2ccccc2C)cc1 | inactive |
| Cc1cc2nc(/N=C(\N)NC(=O)C(C)C)nc(C)c2cc1C | inactive |
| O=c1c2ccccc2[nH]c(=S)n1CCCN1CCN(c2ccccc2)CC1 | inactive |
| O=c1c2ccccc2[nH]c(=S)n1CCCN1CCN(c2ccccc2F)CC1 | inactive |
| COc1ccc(S(=O)(=O)Nc2ccc3c(c2)C(=O)N([C@H](C)CO)C[C@H](C)[C@@H](CN(C)C(=O)Nc2ccc(C(F)(F)F)cc2)OCCCC[C@H](C)O3)cc1 | inactive |
| c1ccc(CCNc2ccc3c(c2)Cc2ccccc2-3)nc1 | inactive |
| Cc1cc2ccc3ccccc3c2cc1CN(C)C | inactive |
| Cc1cccc(C(=O)Nc2ccccc2SCC2CSc3nc4ccccc4c(=O)n32)c1 (configuration not stated) | inactive |
| O=C(CC1C(=O)NC2CCCCC2N1C(=O)c1ccc([N+](=O)[O-])cc1)Nc1ccccc1 (configuration not stated) | inactive |
| CC(=O)C1C(N2CC2)CC2C3CCC4=CC(=O)CCC4(C)C3CCC21C (configuration not stated) | inactive |
| CN1CCN(/N=C/c2ccc(N(c3ccccc3)c3ccccc3)cc2)CC1 | inactive |
| OC1(c2cccs2)CN(c2ccc(Br)cc2)C2=[N+]1CCCS2 (configuration not stated) | inactive |
| Nc1ccccc1/C=C/c1ccccc1N | inactive |
| CN(C)CCC(=O)C(Cc1ccccc1)c1ccccc1 (configuration not stated) | inactive |
| Cc1nn(-c2ccccc2)nc1C(=O)Nc1nnc(C(F)(F)F)s1 | inactive |
| COc1ccccc1NC(=O)c1nc(S(=O)(=O)Cc2ccccc2)ncc1Cl | inactive |
| CCCc1nnc(NC(=O)c2nc(S(=O)(=O)Cc3ccc(C)cc3)ncc2Cl)s1 | inactive |
| Cc1ccc(C)c(NS(=O)(=O)c2ccc(-n3cccn3)cc2)c1 | inactive |
| Cc1ccccc1-c1n[nH]c(=S)n1/N=C/c1ccc(-c2ccccc2Br)o1 | inactive |
| O=C(COC(=O)c1ccc(Br)o1)NCc1ccc(Cl)cc1 | inactive |
| Cc1noc(C)c1NC(=O)N(C)C[C@H]1OCc2cnnn2CCCC(=O)N([C@H](C)CO)C[C@@H]1C | inactive |

| SMILES | outcome |
| --- | --- |
| CC(C)(C)C(=O)Nc1sc(-c2ccccc2)cc1C(=O)O | inactive |
| Nc1cc[n+](CC(=O)c2ccc3c(c2)OCCO3)cc1 | inactive |
| CN(C)c1ccc(C(=O)c2ccc(N(C)C)c3ccccc23)cc1 | inactive |
| O=C(OCC(=O)N1CCOCC1)c1ccc2[nH]c3c(c2c1)CCCC3 | inactive |
| COc1ccc(-n2c(O)c(C=NCCN(C)C)c(=O)[nH]c2=O)cc1 | inactive |
| O=C(Nc1ccc(N2CCCCC2)c(Cl)c1)c1cccnc1 | inactive |
| Cc1c(O)c2ccccc2oc1=O | inactive |
| CC1=C(C(=O)N2CCOCC2)CC(CC(=O)NC2CCCCC2)C(=O)N1Cc1ccc(C(C)(C)C)cc1 (configuration not stated) | inactive |
| COc1ccc(C2CC(=O)C3=C(C2)NC(C)=C(C#N)C3c2ccc(N(C)C)cc2)cc1 (configuration not stated) | inactive |
| CC(=O)/C(C#N)=C1\NC(=O)C(Cc2ccccc2)S1 (configuration not stated) | inactive |
| CCc1nc(CN2CCCC(C(=O)Nc3ccc(-c4cccc(OC)c4)cc3)C2)c(C)[nH]1 (configuration not stated) | inactive |
| COc1ccc(O)c(CN2CCCC(C(=O)Nc3cccc(-n4cccn4)c3)C2)c1 (configuration not stated) | inactive |
| CN(c1ccc(OCC(=O)Nc2ccccc2C(=O)O)cc1)S(=O)(=O)c1ccc(Cl)cc1 | inactive |
| COc1ccc(-c2csc(NC(=S)NC(=O)c3cccs3)n2)cc1Br | inactive |
| Cc1nn(Cc2c(Cl)cccc2Cl)c(C)c1NC(=O)c1cc(C(C)C)on1 | inactive |
| O=c1[nH]c(SCc2nc3c(cnn3-c3ccccc3)c(=O)[nH]2)nc2ccccc12 | inactive |
| CCN(CC)P(=O)(NC(=O)C(Cl)(Cl)Cl)N(CC)CC.[Cl-].[Cl-].[Cl-].[Nd+3] | inactive |
| Cc1nc(/C(N)=N/OC(=O)c2ccccc2Cl)c(C(F)(F)F)o1 | inactive |
| C/C(N)=C(/C#N)C(=O)CSc1nnc(-c2ccc(OC(F)F)cc2)o1 | inactive |
| COc1ccc(NC(=O)N(C)C[C@H]2Oc3cc(Br)ccc3S(=O)(=O)N([C@H](C)CO)C[C@@H]2C)cc1 | inactive |
| Cc1[nH]c(=S)[nH]c(=O)c1Cc1c(O)ccc2ccccc12 | inactive |
| CN(C)C1CCc2[nH]c3c(F)cc(F)cc3c2C1 (configuration not stated) | inactive |
| COc1ccc2c(c1)c(CCN)c(C)n2Cc1ccccc1 | inactive |
| Cc1ccc2nc(-c3ccc(NS(=O)(=O)c4c(C)n(C)c(=O)n(C)c4=O)cc3)sc2c1 | inactive |
| COc1cc(NC(=O)C2=C(C)OCCS2)c(Cl)cc1C(=O)NCCCN1CCCC(C)C1 (configuration not stated) | inactive |
| Cc1nn2c(NCCN(C)C)c3c(nc2c1-c1ccccc1)CCC3 | inactive |

| SMILES | outcome |
| --- | --- |
| CCOC(=O)C(C(=O)OCC)C(c1ccccc1)N1CCN(c2ccccc2)CC1 (configuration not stated) | inactive |
| OC1(c2cccs2)CN(c2ccc(Cl)cc2)C2=[N+]1CCCC2 (configuration not stated) | inactive |
| Cc1cn([C@H]2C[C@H](O)[C@@H](CCC(=O)NCc3ccc(N(C)C)cc3)O2)c(=O)[nH]c1=O | inactive |
| CC(C)=CCN1CCN(Cc2nc(C(C)C)cs2)CC1CCO (configuration not stated) | inactive |
| N=C1C(c2nc(-c3ccc(Cl)cc3)cs2)=C(O)CN1CCCN1CCOCC1 | inactive |
| O=C1C(=Cc2ccccc2O)SC(=S)N1CCCN1CCOCC1 | inactive |
| COCCNC(=O)CCCn1c(=O)c2cc(OC)c(OC)cc2n(CC(=O)Nc2ccc(C)c(F)c2)c1=O | inactive |
| CC(C)(C)c1cc(NC(=O)c2cc(F)c(F)c(F)c2F)no1 | inactive |
| CCN(Cc1ccncc1)C(=O)c1ccccc1NS(=O)(=O)c1ccc(Br)cc1 | inactive |
| COc1cc(OC)cc(C(=O)NCC(=O)OCC(=O)NC2CCCc3ccccc32)c1 (configuration not stated) | inactive |
| COc1cc(OC)cc(C(=O)NCCSc2c[nH]c3ccccc23)c1 | inactive |
| Cc1ccc(C(=O)/C=C/c2ccccc2)o1 | inactive |
| O=C(/C=C/c1ccccc1)c1ccccc1 | inactive |
| CCOc1ccccc1OCCC(=O)N1CCN(S(=O)(=O)c2ccccc2[N+](=O)[O-])CC1 | inactive |
| O=C(COC(=O)c1ccc(O)cc1)Nc1ccc2c(c1)OCO2 | inactive |
| COc1ccc(C(=O)NCC(=O)NCc2ccc3c(c2)OCO3)cc1[N+](=O)[O-] | inactive |
| CCCOc1ccc(Oc2nc(-c3ccncc3)nc3ccccc23)cc1 | inactive |
| COc1ccccc1[C@]1(C)ON(c2ccccc2C(F)(F)F)C1=O | inactive |
| [O-][n+]1onc2c1CCc1[nH]c(-c3ccccc3)nc1-2 | inactive |
| COc1ccc(C=CC(=O)c2c(OC)cc(OC)c(OC)c2O)cc1 | inactive |
| COc1ccc(/C=C/C(=O)c2cc3cccc(OC)c3oc2=O)cc1 | inactive |
| CCOC(=O)NNc1cc(C(F)(F)F)ccn1 | inactive |
| Cc1ccc(C(=O)Nc2ccccc2SCC2CSc3nc4ccccc4c(=O)n32)cc1 (configuration not stated) | inactive |
| COc1cc2c(cc1NC(=O)c1ccc(C(C)(C)C)cc1)CCCC2 | inactive |
